In ChEMBL document CHEMBL1157539, “Thousands of chemical starting points for antimalarial lead identification” (Nature, 2010) one finds inhibition data, which are given here for 30 compounds.

Fewer than 10 of roughly 13,000 compounds showed an effect of 50% or more. The list is a sample of the results.

For orientation: inhibition means the percentage by which the read-out fell short of the control. Low readings indicate a response near the control, high ones a response far below the control.

The test has as its system Plasmodium falciparum. Put plainly: GSK_TCMDC: Inhibition of Plasmodium falciparum 3D7 LDH activity, using an LDH reporter assay. Test compounds present at 2uM. Type of test: functional, organism-based.
Compound `COc1cc2nc(N3CCC(CNC(=O)c4ccc(NC(=O)c5ccc(Cl)cc5)cc4)CC3)nc(N)c2cc1OC` returned an inhibition of 0%.

For `CCNC1=NC2=C(CC(C(C)(C)C)CC2)C2(CCC(C(C)(C)C)CC2)S1` (stereo not given), the inhibition came out at 4%.

As to `Cc1ccc(Cc2c[nH]c(NCCSCc3ccc(CN4CCOCC4)o3)nc2=O)cn1`, the inhibition turned out to be 0%.

In the case of `Cc1cc(-c2c[nH]c3ncc(-c4cccc5ncccc45)cc23)ccc1C(=O)O`, the inhibition amounted to 0%.

Take `Cc1cccc2nc(-c3ccc(-c4ccc(CN5CCCCC5)cc4)cc3)[nH]c12`: the inhibition was 0%.

`Cc1cc(I)ccc1Nc1nc2nonc2nc1Nc1ccc(I)cc1C`: the inhibition came out at 0%.

Compound `CS(=O)(=O)c1ccc(CNCc2ccc(-c3cccc(-c4nc5cc(C(F)(F)F)ccc5[nH]4)c3)cc2)cc1` had an inhibition of 8%.

Consider `Fc1ccc(C=NN=c2cc[nH]c3ccccc23)cc1`, for which the inhibition came out at 4%.

On to `COc1ccc(OCCCCON2C(=N)N=C(N)NC2(C)C)cc1`, for which the inhibition worked out at 4%.

In turn, `COc1cccc(CCN(Cc2ccccc2-c2ccc(CNC3CC(C)(C)NC(C)(C)C3)cc2)C(=O)NC2CCCCC2)c1` had an inhibition of 0%.

`N#Cc1ccc(N2C[C@@H](OCc3ccccc3)C[C@H]2C(=O)NCCC(c2ccccc2)c2ccccc2)c2ccccc12` returned an inhibition of 0%.

Consider `CCCCCCOc1ccc(C(=O)N(Cc2ccccc2)c2c(-c3ccccc3)nc3cc(C)ccn23)cc1`, for which the inhibition worked out at 3%.

As to `CCc1cccc2sc(N3CCN(C(=O)c4ccc([N+](=O)[O-])o4)CC3)nc12`, the inhibition was determined as 0%.

`CCOc1c(CCNCCCCNCCc2ccc3ccccc3c2OCC)ccc2ccccc12` came in with an inhibition of 0%.

The compound `CN1CCC(Oc2ccc(CN3CC[C@H](NC(=O)c4ccc(Cl)c(F)c4)C3)c3ccccc23)C1` (stereo not given in full) registered an inhibition of 3%.

`CCN(CC)CCN(Cc1ccc(-c2ccc(C(F)(F)F)cc2)cc1)C(=O)Cn1c(CCc2ccccc2F)nc(=O)c2ccccc21` displayed an inhibition of 0%.

Turning to `Cc1cccc2nc(-c3cccc(-c4ccc(NC(=O)c5ccoc5)cc4)c3)[nH]c12`, the inhibition was 0%.

Turning to `O=c1cc(NCCCNCc2cccc(OC(F)(F)F)c2)[nH]c2ccccc12`, the inhibition is 0%.

`O=C(Nc1ccc2c(c1)CCC2)N[C@H]1CCN(Cc2ccc(OCCCN3CCCCC3)cc2)C1` yielded an inhibition of 0%.

For the compound `CCN1CCC(N(Cc2ccc(-c3ccc(C(F)(F)F)s3)cc2)C(=O)Cn2c(CCc3cccc(F)c3F)nc(=O)c3ccccc32)CC1`, the inhibition amounted to 7%.

Take `Fc1ccc2[nH]c(-c3cccc(-c4ccc(CNCc5cnn(-c6ccccc6)n5)cc4)c3)nc2c1`: the inhibition was found to be 0%.

In turn, `CNCCNCc1ccc(-c2ccc(-c3nc4cc(F)ccc4[nH]3)cc2)cc1` displayed an inhibition of 4%.

As for `O=C1C(=Cc2c(O)ccc3ccccc23)SC(=NCc2ccccc2)N1Cc1ccccc1`, the inhibition worked out at 0%.

`COC(=O)c1cccc(CNCc2cccc(-c3ccc(-c4nc5cccc(C)c5[nH]4)s3)c2)c1` gave an inhibition of 1%.

As to `CCN1CCC(N(Cc2ccc(-c3ccc(C(F)(F)F)cc3)cc2)C(=O)Cn2c(CCc3cccc(F)c3F)nc(=O)c3ccccc32)CC1`, the inhibition worked out at 3%.

Regarding `Cc1cccc2nc(-c3cccc(-c4ccc(NC(=O)c5cnccc5C(F)(F)F)cc4)c3)[nH]c12`, the inhibition stood at 0%.

The compound `CCOC(=O)NC1=NC(C)(C)N(OCCCOc2ccc(C)cc2C)C(NC(=O)OCC)=N1` registered an inhibition of 7%.

`CS(=O)(=O)c1cc2c(Nc3ccc(N4CCOCC4)cc3)c(C(N)=O)cnc2cc1Br` showed an inhibition of 0%.

Consider `COc1ccc2nccc(N3CCC(CCNCc4cc5c(cn4)OCCO5)CC3)c2c1`, for which the inhibition amounted to 6%.

`O=C(Nc1cccc(F)c1)N1CCC(CN2CCOC(c3ccccc3)(c3ccccc3)C2)CC1` showed an inhibition of 7%.
